Assay results as given in ChEMBL document CHEMBL3988442, “University of Dundee, Small-Polar-MMV Screening Library” (2021).

Legend:
[1] = biological target: T1, Aspartate--tRNA(Asp/Asn) ligase (Mycobacterium tuberculosis (strain ATCC 25618 / H37Rv)) (UniProt P9WFW3); test: Assay for Asp RNA synthetase-1 from Mycobacterium tuberculosis; format: functional; design: scale not given: direction of the effect not stated beside the values; settings: 30 µM; further: in the data most compounds retested in dose-response had high values
T1 sequence (whole entry): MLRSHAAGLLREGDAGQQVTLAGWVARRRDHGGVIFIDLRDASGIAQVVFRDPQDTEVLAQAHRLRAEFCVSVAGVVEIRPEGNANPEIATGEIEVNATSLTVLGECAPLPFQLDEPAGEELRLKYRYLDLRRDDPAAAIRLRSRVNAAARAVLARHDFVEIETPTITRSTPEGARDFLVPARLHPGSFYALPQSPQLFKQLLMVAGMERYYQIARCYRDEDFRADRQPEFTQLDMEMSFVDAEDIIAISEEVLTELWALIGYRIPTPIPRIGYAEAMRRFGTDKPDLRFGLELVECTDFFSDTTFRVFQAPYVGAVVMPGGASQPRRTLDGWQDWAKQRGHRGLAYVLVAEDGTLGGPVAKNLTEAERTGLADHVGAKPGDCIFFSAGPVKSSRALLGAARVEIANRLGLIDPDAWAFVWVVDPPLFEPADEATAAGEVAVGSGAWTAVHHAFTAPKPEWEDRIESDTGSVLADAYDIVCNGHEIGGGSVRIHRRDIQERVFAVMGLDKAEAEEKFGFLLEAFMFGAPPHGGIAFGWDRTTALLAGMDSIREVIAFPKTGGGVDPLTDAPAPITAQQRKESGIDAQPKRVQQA

[2] = biological target: Shiga toxin 2 (Escherichia coli O157:H7) (UniProt P09385+P09386); test: E. coli 0.157:H7 Shiga Toxin SOP - stx2 screening assay; format: functional; design: scale not given: direction of the effect not stated beside the values; settings: 30 µM

For `CS(=O)(=O)NCCCN1CCCC1c1ccccc1` (centres undefined), the Percent Effect [1] was 2.4% and the Percent Effect [2] was 10%.
Compound `O=C(c1csc(-c2cccs2)n1)N1CCCC1Cn1cccn1` (centres undefined) has a Percent Effect [1] of 3.15% and a Percent Effect [2] of 37.2%.
`COc1cccc(CN2CCN(c3ccc4nncn4n3)C(C)C2)c1` (centres undefined) showed a Percent Effect [1] of -3.34% and a Percent Effect [2] of 14.8%.
With `CN(CC(=O)N1CCN(c2ncccn2)CC1)c1ccc(Cl)cn1` the Percent Effect [1] was -2% and the Percent Effect [2] was -0.376%.
Compound `Cn1cnc2c1CCN(Cc1nc(-c3ccsc3)no1)C2` has a Percent Effect [1] of -8.92% and a Percent Effect [2] of -33%.
For `O=C(c1ccc(-n2cccn2)nc1)N1CCC(Nc2cccnn2)CC1`, the Percent Effect [1] was -2.94% and the Percent Effect [2] was 26.9%.
`CC(=O)N1CCCN(C(=O)NCc2cc[nH]n2)CC1` gave a Percent Effect [1] of -1.74% and a Percent Effect [2] of -9.44%.
For `Cc1ccc(CC(=O)NC(C)C(=O)N2CCS(=O)(=O)CC2)cc1` (centres undefined), the Percent Effect [1] was 0.123% and the Percent Effect [2] was 1.85%.
In the case of `O=C(c1ccccn1)N1CCCC(c2nccn2CC2CCC2)C1` (centres undefined), the Percent Effect [1] is reported as 4.83% and the Percent Effect [2] is reported as -29.9%.
`CCn1ncnc1C(NC(=O)CC1CCN(C(C)C)CC1)C1CC1` (centres undefined) was tested, and the Percent Effect [1] was 1.82% and the Percent Effect [2] was -13.7%.
`Cn1ccc(CN2CCC(OCCc3ccccc3)CC2)cc1=O` was tested, and the Percent Effect [1] was 2.67% and the Percent Effect [2] was 8.32%.
`CCn1cnnc1CNC(=O)N1CCN(c2nc(C)c(C)s2)CC1` was tested, and the Percent Effect [1] was -5.01% and the Percent Effect [2] was -22.1%.
In the case of `CCc1nnc2n1CCN(C(=O)c1csc(-c3cnn(C)c3)n1)C2`, the Percent Effect [1] is reported as 0.836% and the Percent Effect [2] is reported as -15.8%.
With `Cc1ccc(C(=O)N2CCCC3(CCCC(=O)N3C)C2)cc1F` (centres undefined) the Percent Effect [1] was 3.71% and the Percent Effect [2] was -5.85%.
`CC(=O)NC1CCCN(C(=O)NCc2cccnc2N(C)C)C1` (centres undefined) gave a Percent Effect [1] of -7.86% and a Percent Effect [2] of -12.4%.
With `Fc1cnc(N2CCCC3(CN(Cc4ccncc4)CCO3)C2)nc1` (centres undefined) the Percent Effect [1] was 7.9% and the Percent Effect [2] was -0.17%.
In the case of `Cc1ccc(S(=O)(=O)NC2CNC(=O)C2)cc1C` (centres undefined), the Percent Effect [1] is reported as -1.98% and the Percent Effect [2] is reported as 9.86%.
In the case of `CCn1cc(CN(C)S(=O)(=O)c2cnn(CC)c2C)c(C)n1`, the Percent Effect [1] is reported as -3.81% and the Percent Effect [2] is reported as 3.32%.
`COC(=O)c1sccc1NC(=O)C1CCCN1C(=O)c1ccco1` (centres undefined) showed a Percent Effect [1] of -0.808% and a Percent Effect [2] of -12.3%.
With `COc1ccc(CN2CCCCC2CNC(=O)OC(C)(C)C)cc1F` (centres undefined) the Percent Effect [1] was -1.76% and the Percent Effect [2] was 6.58%.
With `CCS(=O)(=O)N1CCC2(CC1)CN(Cc1ccccn1)C(=O)CO2` the Percent Effect [1] was 0.198% and the Percent Effect [2] was -10.6%.
For `COCC1c2nnn(CC3CC3)c2CCN1C(=O)c1cccc(F)c1` (centres undefined), the Percent Effect [1] was -5.71% and the Percent Effect [2] was 7.97%.
For `Cc1cnn(C2CCCN(C(=O)C3=NN(C)C(=O)CC3)C2)c1` (centres undefined), the Percent Effect [1] was 3.95% and the Percent Effect [2] was 3.74%.
For `Cc1noc(C(C)C)c1C(=O)NCc1cccc(N(C)C)c1`, the Percent Effect [1] was -3.25% and the Percent Effect [2] was 13.2%.
Compound `O=C(NCCNc1ncccn1)c1ccc(-c2ccco2)[nH]c1=O` has a Percent Effect [1] of 6.93% and a Percent Effect [2] of 10.7%.
`c1cncc(COCC2CN(Cc3ccco3)Cc3ccnn3C2)c1` (centres undefined) showed a Percent Effect [1] of 1.51% and a Percent Effect [2] of -12.8%.
With `CC(=O)N1CCc2c(nc(-c3ccccn3)nc2N(C)CC(O)CO)C1` (centres undefined) the Percent Effect [1] was -6.34% and the Percent Effect [2] was 26.6%.
Work on `CN(C)C(=O)CN1CCCCC1c1nc(N)ncc1-c1cccc(F)c1` (centres undefined) yielded a Percent Effect [1] of -1.78% and a Percent Effect [2] of -2.08%.
Compound `CS(=O)(=O)NC[C@@H]1OC[C@H]2CN(C(=O)c3ccc[nH]3)CC[C@H]21` has a Percent Effect [1] of 3.32% and a Percent Effect [2] of 0.898%.
Work on `CC1CCN(Cn2nc(-c3ccc(F)cc3)oc2=O)CC1` yielded a Percent Effect [1] of -0.789% and a Percent Effect [2] of -14.8%.
In the case of `CCc1ccc(S(=O)(=O)Nc2cn(C)cc(Br)c2=O)cc1`, the Percent Effect [1] is reported as -3.18% and the Percent Effect [2] is reported as -8.3%.
`CSC(C)C(=O)NCCCc1cc(N)n(-c2ccccc2)n1` (centres undefined) was tested, and the Percent Effect [1] was -3.65% and the Percent Effect [2] was -1.83%.
`Cc1cnc(CN(C)C2CCN(Cc3nc4ccccc4n3C)C2)o1` (centres undefined) showed a Percent Effect [1] of -5.16% and a Percent Effect [2] of -27.3%.
`Cc1cnn(CC2CCCN2Cc2coc(-c3ccccc3)n2)c1` (centres undefined) showed a Percent Effect [1] of -5.72% and a Percent Effect [2] of -30.1%.
`COCCN(Cc1ccoc1)C(=O)c1ccccc1Cl` gave a Percent Effect [1] of 2.46% and a Percent Effect [2] of 6.17%.
In the case of `COCCC(=O)N1CCC2(COCc3cnc(N4CCOCC4)nc32)C1` (centres undefined), the Percent Effect [1] is reported as 1.66% and the Percent Effect [2] is reported as 9.32%.
For `O=C(c1cccc(Cl)c1)N1CCCn2c(CN3CCCCC3)nnc2C1`, the Percent Effect [1] was -2.93% and the Percent Effect [2] was -13.3%.
In the case of `CCOc1ccc(Cl)cc1CNCCCn1ccnc1`, the Percent Effect [1] is reported as 0.842% and the Percent Effect [2] is reported as -32.5%.
`Cc1ncnc2c1CCN(Cc1ccccn1)CC2` was tested, and the Percent Effect [1] was 1.8% and the Percent Effect [2] was -19.4%.
With `C[C@H]1C[C@@H]2CCN(C(=O)c3ccncn3)C[C@H]2O1` the Percent Effect [1] was 4.15% and the Percent Effect [2] was -27.6%.
For `O=C(NCc1cnc2n1CCN(c1ncc(F)cn1)CC2)C1CCC1`, the Percent Effect [1] was -2.16% and the Percent Effect [2] was 3.59%.
With `OC1(Cn2ccc3ncccc32)CCN(Cc2ccccn2)CC1` the Percent Effect [1] was 11.7% and the Percent Effect [2] was -31.8%.
`O=C(c1ccc(Br)o1)N1CCCCC1Cn1cccn1` (centres undefined) gave a Percent Effect [1] of 4.78% and a Percent Effect [2] of -8.55%.
`CC(=O)N(Cc1noc(C)n1)C1CCN(Cc2cc(C)on2)C1` (centres undefined) was tested, and the Percent Effect [1] was 4.07% and the Percent Effect [2] was 11%.
In the case of `CC(C)OCCN(C)C(C)c1cccc(S(N)(=O)=O)c1` (centres undefined), the Percent Effect [1] is reported as -3.29% and the Percent Effect [2] is reported as -16.4%.
`CC(C)Oc1ccccc1C1CC(=O)Nc2c1cnn2C` (centres undefined) gave a Percent Effect [1] of 2.79% and a Percent Effect [2] of -6.39%.
`Cc1ccccc1CN1CCN(CC(=O)Nc2cccnc2)CC1` gave a Percent Effect [1] of -2.08% and a Percent Effect [2] of 17%.
